In the supplement of paper PMC6555819:

Assays:
Experiment in all cases: PBM binding z-score (relative to random genomic background probes); higher = stronger binding; sequences stand for … in GC…GCGATTGACAGCGTAGAATGAAGG
[1] = system: RARb homodimer (NR concentration 270 nM)
How it was run: (§1)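 Regression normalization was applied to scanned fluorescence from custom Agilent 4×180K protein-binding microarrays. Before scanning, arrays were incubated 1 h with ligand-free nuclear receptor dimers, and binding was detected with antibodies against each partner (one per run). Binding z-scores use the random background probes as reference.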

[2] = system: RARg:RXRa (NR concentration 270 nM, RXRa partner concentration 90 nM)
How it was run: as §1

[3] = system: RARg homodimer (NR concentration 270 nM)
How it was run: as §1

[4] = system: RXRa DBDmut IVT, anti-RXR (DBD mutation: RXRa K156A/R161A, NR concentration 90 nM)
How it was run: as §1

[5] = system: RXRa homodimer (NR concentration 180 nM)
How it was run: as §1

[6] = system: THRa:RXRa (NR concentration 90 nM, RXRa partner concentration 90 nM)
How it was run: as §1

[7] = system: THRa homodimer (NR concentration 90 nM)
How it was run: as §1

[8] = system: VDR homodimer (NR concentration 270 nM)
How it was run: as §1

Sequence	PBM binding z-score [1]	PBM binding z-score [2]	PBM binding z-score [3]	PBM binding z-score [4]	PBM binding z-score [5]	PBM binding z-score [6]	PBM binding z-score [7]	PBM binding z-score [8]
TAGCCTAGGTCATGAGCCAGTATACCACGCGAAC	2.5	4.1	3.99	0.516	3.37	2.97	1.01	0.409
ACTAGCAGGCCAAGTTTGGCTCACTCAAACAAAG	-0.243	-0.36	-0.0918	-0.118	-0.415	-0.267	-0.863	-0.448
GCTTGCAGGCCATTTGGGTCACTCAATGACGGGC	1.87	1.31	1.56	0.31	0.653	2.07	0.686	0.751
AGAATGTGGTTACCAAAGATCAGGGAAACGCTTG	-0.487	0.0233	0.17	-0.485	0.156	-0.05	-0.409	-0.534
ACAGACAGGTGAGGGAAGGTAACTCAGCTGGACG	0.595	0.445	0.526	-0.769	0.426	2.31	-0.12	-0.764
CCTACTGGGCCAAAAAGGTCAGTGATGCCGATAA	4.09	3.5	3.5	-0.472	2.87	2.11	0.0212	0.295
ATCGAAAGGTCGACGAGGTGAGTTTACACCGTTT	3.04	4.11	3.94	1.48	4.05	3.8	0.782	2.35
GCGACTGGGGCATCGGCAGGTTACCATAACTTAA	1.07	1.17	0.592	-0.207	0.141	1.11	0.42	-0.113
CAAACTGGGTCAAGGTCAAAGTCGGTTTGTGCCA	4.97	5.77	6.18	3.04	5.91	4.27	3.47	4.24
CCTCGTTGGTCAAGGTCACACACGCTATAGGTAC	4.51	4.58	5.23	1.8	4.83	4.05	4.37	3.86
CGTCAAAGTTCAAGGGAACGTAACAGAAAGCAGC	3.52	4.97	5.93	4.46	4.17	1.72	-0.254	2.72
ATCGCTAGGTAAAGTTCAGTGAAAGATCGATAGA	2.03	1.75	1.86	0.79	1.03	0.617	-0.888	1.49
TCCTATAGGTAAAAGGTGAAAGTCGGTGTGGTAA	1.55	1.83	0.492	1.1	2.64	1.56	0.0134	-0.175
GTACCAAGGTGAATAGGTCGCTGATGAGTAGGCG	1.69	2.65	1.53	-0.316	1.66	1.59	0.0254	-0.0986
GCTAGCAGGCCATTTGCGTCACTCAATGACGGGC	-0.848	-0.404	-0.336	-0.115	-0.347	-0.649	-0.795	-0.529
ACTATTACTTGACTTAGGGCAACCGATACGACGC	1.06	0.943	1.1	0.983	0.745	0.888	1.1	0.484
TGTCAAAGTTCAAAGGTAACGTCAGTATCCACAC	4.03	6.26	5.87	4.29	6.96	3.51	-0.193	4.08
TCGAGTAGGTTACCAATGGGGCCTTCAGCTTTCT	0.0421	0.0942	-0.234	0.173	0.293	-0.167	-0.919	-0.944
ACAGACAGGTGAGAGAAGGTAACTCAGCTGGACG	0.122	0.137	0.491	-0.484	0.333	1.69	-0.219	-0.636
ATCTCTAGGAAAGACTCAGTTCAGTGAAGAACGC	0.415	-0.181	0.129	0.549	-0.107	0.203	0.155	1.33
CGTCCAAGGTCAGCAGTTCAGTGAAAGCGACGTG	4.62	5.66	6.02	2.93	4.16	3.78	2.45	2.41
CTACCAAGGTGAACTAGGTCGTTGATTACTATTC	1.98	1.45	1.42	0.925	1.49	2.82	1.68	0.82
CCTGCTAGGTCATGGTCAGCTGATCTACAGTATG	3.13	3.97	4.53	1.96	3.2	3.17	1.23	0.608
TCTTGTAGATCAAAGGTTAAGAAAGCCGAAGCCT	1.36	1.68	0.776	0.652	3.27	1.27	-0.357	-0.0957
TCAGACAGGCGAAGGTAACTCAGGTACGCAGTCG	-0.405	-0.089	-0.377	0.863	0.579	0.951	-0.297	-0.35
TCTAGCAGGCCAGAGTGTCACTCAAGAGGTACGG	0.119	0.145	0.167	-0.194	0.302	-0.304	-1.19	-0.738
ACTTACGGGTCAACGAGGTTATATCACGCGTATA	3.73	5.37	4.95	2.74	6.14	4.04	1.45	3.3
ACTAGCAGGCCAAGGGTCACTGAAGATTAGTCCG	3.8	4.5	3.97	0.371	4.49	2.68	-0.0402	0.94
